Compounds with a hit are over-represented: about 2.9% of the library has one in this group of screens.
Pol iota inh: DNA polymerase iota (human) inhibition. Potency, µM (series often up to 115 µM), inactives show at the top dose activity, negative = inhibition, hits mostly inhibitors. 390,000 tested, 1% active. AID 588590. Pol iota fluorescent replication assay, 10 min; note: potency is the fitted concentration of half-maximal effect
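Pol iota at 10 nM preincubated 15 min with compounds at room temperature; reaction started with fluorescent substrate, 50 nM final. Fluorescence read kinetically at 0 and 10 min; buffer-only wells as negative control.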
PI5P4Ka inh: PI5P4K alpha (human) kinase inhibition. P48426. PI5P4Kalpha enzyme, ADP-Glo luminescence, 60 min; hits give low values. max response, %. 330,000 tested, 1.2% active. AID 652105; active = max response of -50% or lower; inconclusive = between -30% and -50%; inactive = -30% or higher; note: value at the top dose of about 77 µM; % is set by controls: 0 for no effect and ±100 for the full control effect
Target sequence (P48426 whole entry, looked up): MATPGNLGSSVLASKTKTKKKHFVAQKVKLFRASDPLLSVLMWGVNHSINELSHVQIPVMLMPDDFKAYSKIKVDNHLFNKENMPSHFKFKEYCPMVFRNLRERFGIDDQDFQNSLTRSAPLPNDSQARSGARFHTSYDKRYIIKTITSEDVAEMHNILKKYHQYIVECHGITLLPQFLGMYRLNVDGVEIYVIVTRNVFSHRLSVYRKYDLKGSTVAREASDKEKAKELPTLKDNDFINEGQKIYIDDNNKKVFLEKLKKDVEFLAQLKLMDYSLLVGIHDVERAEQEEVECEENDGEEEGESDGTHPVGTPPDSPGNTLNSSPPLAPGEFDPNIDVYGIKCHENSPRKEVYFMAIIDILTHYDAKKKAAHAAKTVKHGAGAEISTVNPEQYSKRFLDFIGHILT
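Controls without substrate or without enzyme flank wells where PI5P4Kalpha converts substrate using 5 microM ATP (final). Incubation lasts 60 minutes at room temperature; ADP formed is read by ADP-Glo luminescence.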
ALOX12 inh: inhibitors of human 12S-lipoxygenase ALOX12; purified 12hLO, xylenol orange hydroperoxide absorbance; Potency, µM (series often up to 108 µM), inactives show at the highest dose activity change, negative = inhibition, actives largely listed as inhibitors; 580,000 tested, 1.1% active; AID 1671190; note: potency is the fitted concentration of half-maximal effect; % is set by controls: 0 for no effect and ±100 for the full control effect
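Purified human 12hLO at 150 nM in 25 mM Hepes, 0.01% Triton X-100, pH 7.0, preincubated 15 min at room temperature with compound. Reaction started with 40 uM arachidonic acid, 30 min at room temperature. Hydroperoxide measured by Fe-xylenol orange, 573/405 nm absorbance ratio.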
POLH inh: DNA polymerase eta (human) inhibition; Q9Y253; recombinant Pol eta, fluorescent DNA replication assay; Potency, µM (top dose mostly 114 µM), for inactives: at the top dose activity change, negative = inhibition, hits mostly inhibitors; 390,000 tested, 1.2% active; note: potency is the fitted concentration of half-maximal effect; % is set by controls: 0 for no effect and ±100 for the full control effect
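Pol eta at 10 nM preincubated with compounds 15 min at room temperature; reaction started with fluorescent substrate (50 nM final) and read kinetically at 0 and 10 min.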
Pol beta inh: blocks human DNA polymerase beta activity; Pol beta primer extension/strand displacement, fluorescence kinetic; 340,000 tested, 1.3% active; P06746; Potency, µM (series often up to 114 µM), for the others: top-dose activity change, negative = inhibition, actives largely listed as inhibitors; note: potency is the fitted concentration of half-maximal effect; % is set by controls: 0 for no effect and ±100 for the full control effect
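Kinetic readout of DNA synthesis with strand displacement by Pol beta. Compound and 10 nM enzyme sit 15 min at room temperature; 50 nM substrate starts the reaction, read immediately and at 10 min.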
Pol kappa inh: DNA polymerase kappa (human) inhibition. Q9UBT6. purified Pol kappa, fluorescent DNA synthesis assay, 10 min. Potency, µM (series often up to 107 µM), inactives show at the top dose activity, negative = inhibition, actives largely listed as inhibitors. 400,000 tested, 0.53% active. AID 588579; note: potency is the fitted concentration of half-maximal effect; % is set by controls: 0 for no effect and ±100 for the full control effect
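10 nM Pol kappa was preincubated with compounds for 15 min at room temperature. Reaction started with 50 nM (final) substrate. Fluorescence read kinetically at 0 and 10 min.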
The depositor's hits bear a star; ? = inconclusive; · = no result shown; ! = not active in a repeat; [ ] = another dose, or the depositor's remark. Unless noted, calls come from the whole dose curve; as a rule, active = well fitted inhibition curve with a large enough effect; inconclusive = small, poorly fitted or top-dose-only effect, or another doubt; inactive = no such curve, though single readings can be large or run the other way.

SMILES	Pol iota inh	PI5P4Ka inh	ALOX12 inh	POLH inh	Pol beta inh	Pol kappa inh
COc1ccc2c(=O)c(-c3ccccc3)coc2c1	18.2%	-7.7	1.8%	-5.2%	-6.9%	-8.2%[19.4 µM]
O=c1[nH]n2c(=O)c3c([nH]c2c1N=Nc1cccc(C(F)(F)F)c1)CCCC3	-4.4%	-19.3	?	?	17.8µM*	-27.6%
Cc1ccc(C2(C)NC(=O)N(CC(=O)c3ccc(Cl)s3)C2=O)cc1 (configuration not stated)	?	?	?	?	20µM*	-15.4%
CC(C)(C)C(=O)Nc1ccc(C(=O)Nc2cccc(Oc3ccc(C(=O)O)c(C(=O)O)c3)c2)cc1	-29.5%	-5.7	-24.8%	?	-2.1%	-32.2%
COc1ccc(-c2cc3c(=O)n(CCNC(=O)c4ccccc4C)ccn3n2)cc1	·	·	44.4%	·	·	·
N#C/C(=N\Nc1cccc(C(F)(F)F)c1)C(=O)c1csc(-c2cccnc2)n1	-4.9%	-5.0	?	?	1.4%	5.9%
Fc1ccc(CN2CCCCCCC2)c(F)c1	8.7%	-1.8	0.447µM*	0.2%	20.8%	9.8%
COCC(=O)OCC(=O)N1N=C(c2ccc(Cl)cc2)CC1c1ccco1 (configuration not stated)	63.9%	8.0	-24.3%	-8.9%	-0.8%	-5.1%
c1ccc(CSC2=NCCCN2)cc1	14.2%	-2.6	?	-10.6%	0.0%	3.1%
Fc1ccc(/C=N/Nc2ccc(Cl)c(Cl)c2)cc1F	·	·	5.01µM*	·	·	·
OCCOCCN1CCN(C2=Nc3ccccc3Sc3ccccc32)CC1	15.1%	-3.2	-0.4%	-1.0%	5.6%	-13.1%
CCOc1ccc(OCC)c(NC(=O)C2CCCN(S(=O)(=O)c3cc(Br)cc4c3N(C(=O)CC)CC4)C2)c1 (configuration not stated)	89.1µM*	·	-0.1%	-4.2%	-0.3%	-24.1%
O=C(Nc1cccc(C(F)(F)F)c1)c1noc2c1CCCCC2	·	·	-3.7%	·	·	·
COc1ccc2nc(/C(C#N)=C\c3ccco3)[nH]c2c1	·	·	39.8µM*	·	·	·
S=c1[nH]c2cc(Cl)ccc2s1	13.1%	·	44.7µM*!	-6.7%	12.5%	-5.8%
Cc1nnc(SCC(=O)NCc2ccccc2Cl)[nH]c1=O	46.2%	0.4	-10.3%	-5.7%	-14.1%	0.0%
CCC1(N2CCN(S(=O)(=O)c3ccc(F)c(C)c3)CC2)CCN(C(=O)C(C)C)C1 (configuration not stated)	·	·	1.5%	·	·	·
FC(F)(F)c1cccc(NC(=S)NCCc2c[nH]c3ccccc23)c1	·	·	39.8µM*	·	·	·
COc1cc(/C=N/Nc2ccc(Cl)c(C(=O)O)c2)ccc1OC(=O)c1ccco1	7.0%	1.4	-26.7%	-18.1%	-0.5%	-9.8%
C=CC(=O)CCCCC	·	·	-11.6%[176 µM]	·	·	·
C[C@H](NS(=O)(=O)c1ccc(Cl)c(Cl)c1)C(=O)OCc1cc(=O)n2cc(Br)ccc2n1	?	2.0	-29.4%	?	14.1µM*	-24.7%
O=C(CN1CCN(Cc2nnc(-c3ccccc3)o2)CC1)N1CCCC1	·	·	9.9%	·	·	·
O=C(Nc1ccc(Cl)cc1)N1CCc2nc(C3CC3)nc(-c3ccc(Cl)cc3)c2C1	·	·	4.2%	·	·	·
O=C(CSc1nc2sc3c(c2c(=O)n1-c1ccccc1)CCCC3)N/N=C/c1ccc(C(=O)O)cc1	39.8µM*	-11.2	·	?	?	?
CC(=O)c1ccc(NC(=O)CSc2ccc(-c3sc(C)nc3C)nn2)cc1	?	-9.5	·	-7.1%	20µM*	-17.9%
SMILES	Pol iota inh	PI5P4Ka inh	ALOX12 inh	POLH inh	Pol beta inh	Pol kappa inh
CCN1c2cc(C(=O)Nc3ccc4c(c3)CCC4)ccc2C(=O)N2CCCCC21 (configuration not stated)	·	·	-12.6%	·	·	·
N#C/C(=C/c1ccccc1OC(F)F)C(=O)Nc1ccccc1Oc1ccccc1	·	·	1.3%	·	·	·
Cc1nc2c(C(=O)NCCc3ccc(Cl)cc3)c[nH]n2c(=O)c1Cc1ccccc1F	70.8µM*	·	?	?	?	-12.7%
Cc1ccc(Cc2c(-c3ccc(Cl)cc3)nc3c(Cl)cc(C(F)(F)F)cn23)cc1	·	2.3	35.5µM*	·	·	·
CCCCn1c(N)c(N(CCC(C)C)C(=O)COC(=O)c2ccc([N+](=O)[O-])s2)c(=O)[nH]c1=O	79.4µM*	-3.8	-7.7%	?	·	-14.8%
COc1cccc(NC(=O)CSc2nnc(COc3ccc4c(c3)CCCC4)o2)c1	17.0%	1.9	14.1µM*	-3.6%	-4.3%	-18.4%
Cc1cccc(N2C(=O)c3ccc(C(=O)Nc4ccccn4)cc3C2=O)c1	40.8%	-3.5	-0.7%	-14.6%	6.7%	-2.1%
CC1=C[C@@H](CNCc2cccnc2)[C@H](C(C)C)C[C@H]1Cc1nnc(-c2ccc(N(C)C)cc2)o1	·	·	12.2%	·	·	·
Cc1c(N=C2NC(=O)/C(=C/c3cccc([N+](=O)[O-])c3)S2)c(=O)n(-c2ccccc2)n1C	·	·	·	·	-24.6%	·
CCc1c(-c2ccc(Cl)cc2)ncn1Cc1cccc(-c2ccccc2)c1	·	-16.3	8.91µM*	·	·	·
Cc1c(C)c2ccc(OCC(=O)Nc3ccc(CCO)cc3)cc2oc1=O	·	·	5.9%	·	·	·
CCOc1ccc(/C=N/Nc2ccc(Cl)nn2)c(O)c1	15.4%	-3.2	-8.6%	3.8%	11.7%	-8.6%
Cc1nnc2sc(-c3cccc(NC(=O)C(C)(C)C)c3)nn12	·	·	-1.9%	·	·	·
CCOC(=O)C1=C(C)Nc2nc(SCC)nn2C1c1ccc(OC)cc1 (configuration not stated)	-0.7%	12.1	-17.5%	-7.3%	37.2%	-18.4%
O=C(NNC(=S)Nc1ccc(C(=O)O)c(O)c1)c1ccncc1	34.0%	-85.5*	-9.1%	-16.5%	·	-8.1%
CC(/C=N/NC(=O)Cc1cccs1)=C\c1ccco1	-7.0%	-15.5	?	?	26.2%	-12.9%
O=C(O)c1ccccc1N/N=C/c1cc(Br)cc(Br)c1O	?	?	44.7µM*	79.4µM*	?	-21.8%
Cc1nn(C2CCS(=O)(=O)C2)c(C)c1C=O (configuration not stated)	80.4%	-67.0*	17.2%	-6.8%	11.8%	1.5%
Cc1n[nH]c2c([N+](=O)[O-])c(=O)[nH]c(=O)n12	-1.2%	-67.1*	-6.2%	-7.6%	·	-2.0%
CC(C)(C)c1ccc(NC(=O)c2cc(F)c(F)c(F)c2F)cc1	·	·	-24.8%	·	·	·

From PubChem
